The list is not random: actives were taken first. Their share in the collection is about 12%.
HP1b chromo inh = blocks HP1-beta chromodomain binding to methylated histone tails; AID 540317; Potency, µM (top dose mostly 114 µM), for the others: at the top dose activity change, negative = inhibition, most hits filed as inhibitors; 0.56% of 390,000 active; AlphaScreen HP1-beta / biotin-H3K9me3 peptide binding; further: nearly all actives have a fitted effect of over 70% in size
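AlphaScreen: HP1-beta (50 nM) preformed 30 min with biotin-H3(1-18)K9me3 peptide (50 nM) in PBS pH 7.4, 0.01% Tween-20. Compound added for 30 min at RT, then streptavidin donor/nickel chelate acceptor beads (10 ug/mL) for 30 min.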
JMJD2A Tudor inh = inhibitors of human JMJD2A Tudor domain; O75164; AlphaScreen JMJD2A-Tudor / H3K4me3 peptide binding; Potency, µM (highest dose often 114 µM), for inactives: top-dose activity change, negative = inhibition, hits mostly inhibitors; 4.4% of 390,000 active; further: on the % scale 0 is the no-effect control and ±100 the full control effect; nearly all actives have a fitted effect of over 50% in size
L3MBTL1 block = L3MBTL1 (human) inhibition. Potency, µM (top dose mostly 57.1 µM), for the others: at the highest dose activity, negative = inhibition, hits mostly inhibitors. AlphaScreen L3MBTL1–H3K9me1 peptide binding. Q9Y468. 0.66% of 230,000 active. AID 485360; further: on the % scale 0 is the no-effect control and ±100 the full control effect; nearly all actives have a fitted effect of over 60% in size
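AlphaScreen proximity signal between nickel-chelate acceptor and streptavidin donor beads (final 10 ug/mL) reports binding of 50 nM L3MBTL1 to 75 nM biotin-H3 K9me1 peptide; complex incubated with compounds 30 min at room temperature; cefsulodin titration as control.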
G9a block = G9a (human) methyltransferase inhibition; G9a H3K9 monomethylation, AlphaScreen, 2 h; Potency, µM (titrated, usually from 102 µM), for the others: at the highest dose activity, negative = inhibition, usual class: inhibitors; 8.8% of 350,000 active; further: on the % scale 0 is the no-effect control and ±100 the full control effect; nearly all actives have a fitted effect of over 75% in size
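Signal arises when biotinylated H3K9 peptide, once monomethylated, bridges streptavidin donor and antibody-captured acceptor beads. Enzyme at 20 nM was preincubated 15 min with test compounds; peptide 500 nM and SAM 20 uM then reacted for 2 h.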
BAZ2B inh = blocks human BAZ2B | Q9UIF8 | AlphaScreen BAZ2B-H3K14Ac peptide displacement | Potency, µM (titrated, usually from 114 µM), for the others: top-dose activity change, negative = inhibition, usual class: inhibitors | 4.4% of 360,000 active; further: on the % scale 0 is the no-effect control and ±100 the full control effect; nearly all actives have a fitted effect of over 60% in size
Target sequence (Q9UIF8 whole entry, looked up): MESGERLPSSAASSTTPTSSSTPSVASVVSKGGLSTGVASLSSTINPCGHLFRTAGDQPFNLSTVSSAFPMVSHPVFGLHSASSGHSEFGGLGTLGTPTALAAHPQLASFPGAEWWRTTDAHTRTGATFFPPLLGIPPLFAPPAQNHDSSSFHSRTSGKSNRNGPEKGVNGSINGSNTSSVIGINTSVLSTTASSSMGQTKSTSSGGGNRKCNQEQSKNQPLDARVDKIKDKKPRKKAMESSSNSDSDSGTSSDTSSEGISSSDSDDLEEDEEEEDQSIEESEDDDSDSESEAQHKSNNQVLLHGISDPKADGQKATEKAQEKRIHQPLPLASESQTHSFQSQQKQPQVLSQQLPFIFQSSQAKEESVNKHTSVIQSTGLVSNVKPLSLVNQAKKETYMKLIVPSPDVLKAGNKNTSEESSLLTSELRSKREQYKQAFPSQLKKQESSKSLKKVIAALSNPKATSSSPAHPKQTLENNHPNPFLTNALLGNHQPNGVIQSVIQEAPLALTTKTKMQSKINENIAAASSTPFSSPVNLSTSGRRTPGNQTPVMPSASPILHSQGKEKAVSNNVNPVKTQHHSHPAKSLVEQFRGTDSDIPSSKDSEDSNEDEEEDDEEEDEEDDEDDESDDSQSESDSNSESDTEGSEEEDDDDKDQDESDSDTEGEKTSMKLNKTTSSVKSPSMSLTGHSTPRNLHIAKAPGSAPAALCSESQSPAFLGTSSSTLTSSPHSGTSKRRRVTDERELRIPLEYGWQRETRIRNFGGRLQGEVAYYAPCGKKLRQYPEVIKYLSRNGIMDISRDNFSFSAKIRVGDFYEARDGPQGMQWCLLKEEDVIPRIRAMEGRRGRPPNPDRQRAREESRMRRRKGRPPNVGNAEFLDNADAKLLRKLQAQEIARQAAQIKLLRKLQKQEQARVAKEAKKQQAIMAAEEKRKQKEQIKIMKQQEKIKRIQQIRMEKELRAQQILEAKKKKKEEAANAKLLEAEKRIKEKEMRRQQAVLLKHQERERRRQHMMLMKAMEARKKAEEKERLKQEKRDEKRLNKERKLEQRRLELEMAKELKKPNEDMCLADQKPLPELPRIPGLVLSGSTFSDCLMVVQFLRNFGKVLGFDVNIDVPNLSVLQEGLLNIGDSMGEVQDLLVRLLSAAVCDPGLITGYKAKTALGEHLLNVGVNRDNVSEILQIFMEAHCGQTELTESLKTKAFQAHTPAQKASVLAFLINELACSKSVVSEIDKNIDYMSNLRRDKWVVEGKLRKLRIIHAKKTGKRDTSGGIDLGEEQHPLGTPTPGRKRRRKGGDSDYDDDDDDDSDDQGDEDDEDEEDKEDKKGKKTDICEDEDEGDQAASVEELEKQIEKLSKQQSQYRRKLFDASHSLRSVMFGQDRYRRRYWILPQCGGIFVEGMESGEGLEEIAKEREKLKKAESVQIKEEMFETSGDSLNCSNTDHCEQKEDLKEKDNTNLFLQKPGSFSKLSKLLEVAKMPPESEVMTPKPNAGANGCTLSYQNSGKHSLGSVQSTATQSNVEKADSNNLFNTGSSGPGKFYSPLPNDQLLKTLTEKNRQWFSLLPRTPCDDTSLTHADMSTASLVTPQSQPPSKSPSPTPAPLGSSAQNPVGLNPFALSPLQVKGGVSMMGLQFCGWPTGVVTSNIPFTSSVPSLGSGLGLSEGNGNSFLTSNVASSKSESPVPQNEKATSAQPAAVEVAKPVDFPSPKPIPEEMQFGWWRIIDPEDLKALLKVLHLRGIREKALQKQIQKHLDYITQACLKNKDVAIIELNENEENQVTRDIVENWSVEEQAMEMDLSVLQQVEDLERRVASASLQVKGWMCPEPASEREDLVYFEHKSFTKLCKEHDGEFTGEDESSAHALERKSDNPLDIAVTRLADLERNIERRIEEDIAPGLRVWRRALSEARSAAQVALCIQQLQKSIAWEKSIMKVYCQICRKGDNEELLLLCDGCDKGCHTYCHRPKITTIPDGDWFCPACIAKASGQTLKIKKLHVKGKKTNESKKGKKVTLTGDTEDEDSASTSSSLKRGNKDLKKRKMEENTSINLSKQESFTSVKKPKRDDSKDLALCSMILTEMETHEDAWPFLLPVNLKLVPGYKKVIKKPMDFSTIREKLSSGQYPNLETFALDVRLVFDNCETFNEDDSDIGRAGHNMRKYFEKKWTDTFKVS
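Protein-peptide AlphaScreen: BAZ2B 50 nM, b-H3K14Ac 50 nM, 1x PBS pH 7.4 + 0.01% Tween-20. Preincubation 30 min RT; cpd 30 min RT (top 110 uM); beads 20 min RT, light-protected.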
Sfp inh = blocks B. subtilis Sfp PPTase activity. Potency, µM, for the others: largest response in the series, negative = inhibition, actives largely listed as inhibitors. Q9F4F7. AID 1490. Biochemical Sfp PPTase activity, qHTS. 3.5% of 310,000 active;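 further: the enzyme is Sfp with the accession as filed and its product quenches rhodamine fluorescence; 0% = enzyme reaction without inhibitor and -100% = no enzyme wells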
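Buffer: 50 mM Hepes-Na pH 7.6, 10 mM MgCl2, 0.01% Nonidet P-40, 0.01% BSA. Enzyme 15 nM, pre-exposed to compound 15 min; substrates then added and fluorescence change tracked over 30 min.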
Starred values were filed as active, the others as inactive; u = inconclusive; x = no result given; ! = a repeat was not active; [ ] = another dose, or the depositor's remark. The call rests on the fitted dose curve; in most records, active means well fitted curve in the direction sought with a large enough effect; inconclusive means small, poorly fitted or top-dose-only effect, or another doubt; inactive means no such curve, though single readings can be large; an effect the other way counts as inactive or inconclusive. Potency means the concentration at half of the fitted maximal effect.

SMILES	HP1b chromo inh	JMJD2A Tudor inh	L3MBTL1 block	G9a block	BAZ2B inh	Sfp inh
CCOc1ccc(NC(=O)CSc2nc3c(c(=O)[nH]2)CCCC3)cc1	30%	0%	x	-42%[59 µM]	-19%	x
Cc1nn(C)c2c1c(C(F)(F)F)cc(=O)n2CC(=O)NCc1ccccc1Cl	26%	5%	x	9%[59 µM]	3%	x
Cc1ccccc1OCCNc1cc(N2CCN(CCO)CC2)ccc1[N+](=O)[O-]	u	u	-13%	u	32µM*	-26%
O=C(Nc1nnc(SCCC2OCCO2)s1)C1CC(=O)N(c2ccc(F)cc2)C1 (stereo not given)	27%	-21%	x	40µM*	u	-30%
N[C@@H]1CONC1=O	x	x	x	20µM*!	-5%	17%
CCOC(=O)c1cc(-c2ccccc2)n(CC(=O)Nc2cc(Cl)c(OC)cc2OC)c1C	55%	-12%	x	-21%[59 µM]	4%	x
Cc1cc(N/N=C/c2cccc(Br)c2)nc2ccccc12	29%	-16%	4%	74%[59 µM]	7%	20µM*
O=C1C(c2ccccc2)=[N+]([O-])c2ccccc21	u	25µM*	u	-11%[2.33 µM]	10µM*	x
COC(=O)c1c(NC(=O)CCCOc2ccc(C(C)(C)C)cc2)sc2c1C(C(=O)OC)CC2 (stereo not given)	-24%	56µM*	x	1.4µM*	28µM*	x
COCCCn1c(=S)[nH]c(C)c(C)c1=O	27%	22µM*	50%	x	10%	u
CCCCSc1nc2c(c(=O)[nH]c(=O)n2C)n1CCc1ccccc1	18%	-18%	-1%	u	-3%	9%
O=C(NNC(=O)c1cc2cc3ccccc3nc2s1)c1cccc(Cl)c1	-25%	50µM*	-8%	32µM*	-38%	7%
O=C(/C=C/c1cccc2ccccc12)c1ccncc1	-20%	u	-15%	u	u	25µM*
COc1ccc(S(=O)(=O)Nc2c(O)ccc3ccccc23)cc1OC	71µM*	79µM*	x	x	x	x
COc1ccc(NC(=O)c2oc3c(c2C)-c2nn(Cc4ccccc4Cl)cc2CC3)cc1OC	28%	-10%	x	-3%[59 µM]	0%	x
CCOC(=O)c1sc(NC(=O)Nc2ccccc2Cl)cc1C	19%	-21%	-11%	-8%[59 µM]	-12%	u
O=C(N=Nc1c(O)[nH]c2ccccc12)c1cccs1	31%	-12%	x	79µM*	-24%	-28%
CCOC(=O)N1CCN(C(=O)NC2CCCCC2)CC1	20%	-3%	20%	-9%[0.0925 µM]	11%	-3%
COc1ccc(NC(=O)Cn2c(SCc3cccc(Cl)c3)nc3ccncc32)c(OC)c1OC	16%	-20%	x	u	u	x
CCc1ccc(S(=O)(=O)N/N=C(/C)c2ccncc2)cc1	55%	-15%	x	40µM*	-5%	7%
COc1ccc(/C=C2\COc3ccccc3C2=O)c(OC)c1	22%	1%	x	16%	-12%	-2%
O=S(c1ccccc1O)S(=O)c1ccccc1O (stereo not given)	3.5µM*	0.79µM*	x	x	x	x
COc1ccc(NCC(=O)n2c(C)c(C)c3ccccc32)cc1	10%	-33%	x	10µM*	-9%	8%
COC(=O)N/N=C\c1ccc(OC(=O)c2ccco2)cc1	38%	-1%	x	11%[59 µM]	-9%	2%
N#Cc1nc(COc2ccccc2Cl)oc1N1CCCCCC1	u	-21%	-3%	-5%[59 µM]	u	-2%
SMILES	HP1b chromo inh	JMJD2A Tudor inh	L3MBTL1 block	G9a block	BAZ2B inh	Sfp inh
Nc1cc(N)cc(-c2nc3ccccc3o2)c1	-2%	u	x	x	x	x
Cc1cc(N2C(=O)C(O)=C(C(=O)c3cc4ccccc4o3)C2c2cccs2)no1 (stereo not given)	-2%[57 µM]	u	x	35µM*	u	-1%
Cc1ccc2c(CNCCc3ccco3)c(C(=O)O)n(Cc3ccc(F)cc3)c2c1	16%	-25%	x	u	-35%	x
C/C(=N\NC(=S)Nc1ccc(F)cc1)C1CC1	15%	28µM*	-8%	u	-35%	45µM*
Nc1nc(C23CC4CC(CC(Cl)(C4)C2)C3)cs1	9%	-26%	0%	6%[59 µM]	71µM*	6%
O=C(O)c1ccccc1/C=N/Nc1nc(N2CCCCC2)nc(N2CCCCC2)n1	x	x	0%	-2%	-16%	14%
CCOc1ccc(-c2cc(-c3nc(-c4cc(OC)c(OC)c(OC)c4)no3)[nH]n2)cc1Cl	39%	-7%	x	-3%[59 µM]	1%	x
Nc1nc(-c2ccco2)nn1C(=O)c1cccnc1	63%	-6%	7%	50µM*	7%	-3%
COc1ccc(S(=O)(=O)Nc2cccc(-c3ccc4nncn4n3)c2)c(OC)c1	u	3%	u	11µM*	2%	x
Cc1cccc(N2CCN(S(=O)(=O)c3ccc(F)c(C(=O)Nc4ccc(C(C)C)cc4)c3)CC2)c1C	-8%	-22%	x	6%[59 µM]	0%	x
CCc1ccc(NC(=O)C(C)n2nnc3sc(-c4ccccc4)cc3c2=O)cc1 (stereo not given)	-14%	-28%	x	3.5µM*	-8%	x
C=C1CCN(C(CC(C)C)C(=O)NCc2ccc(OC)cc2)S(=O)(=O)c2ccccc21 (stereo not given)	15%	-9%	x	x	x	-5%
COc1ccc(CNC(=O)[C@H]2C[C@@H]2[C@H](NP(=O)(c2ccccc2)c2ccccc2)c2ccccc2)cc1OC	x	x	x	x	x	8%
Cc1ccc(C(=O)NCC(c2ccco2)S(=O)(=O)c2ccc(Cl)cc2)cc1C (stereo not given)	13%	-14%	x	3%[59 µM]	-13%	x
C[C@@H]1O[C@@H](Oc2c(-c3cc(O)c(O)c(O)c3)oc3cc(O)cc(O)c3c2=O)[C@H](O)[C@H](O)[C@H]1O	u	32µM*	u	45µM*	50µM*	32µM*!
O=C(CSc1nnc(NC(=O)c2c(F)cccc2F)s1)NCC1CCCO1 (stereo not given)	42%	-1%	-1%	20µM*	11%	x
C=CCOc1ccc2c(c1)c(=O)cc(C(=O)O)n2CC	40%	-13%	7%	45µM*	-6%	14%
CCOC(=O)C1=C(C)NC(=O)CC1c1cc2c(cc1[N+](=O)[O-])OCO2 (stereo not given)	23%	-31%	x	22µM*	x	u
O=C(NCc1cccs1)c1ccc(Cn2c(SCc3ccc(F)cc3)nc3cccnc32)cc1	40%	-17%	x	-27%[59 µM]	0%	x

Screening results as filed in PubChem.
